Assay results as given in PubChem BioAssay (NCI).
The panel holds about 79,000 compounds, 15% with a hit somewhere; the sample as a whole holds those more often. Calls of active or inactive are those of the source. No stated cut-off is given here; in the data, active means growth inhibition above about 70%; inactive means the rest.

What was measured:
[1] = NCI Yeast Anticancer Drug Screen. Data for the wt1 strain (AID 149);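 further: 0% = growth of vehicle-treated wt1 cultures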; settings: S. cerevisiae wt1 strain (SPY 50644) growth inhibition, stronger effect = higher value
Procedure, shortened: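 Yeast wt1 strain exposed to compounds; growth inhibition measured relative to vehicle-treated controls.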

[2] = NCI Yeast Anticancer Drug Screen. Data for the rad50EPP+ strain (AID 151);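 further: 0% = growth of vehicle-treated control cultures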; settings: S. cerevisiae rad50 mutant strain, stronger effect = higher value
Procedure, shortened: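 In this screen, rad50EPP+ yeast were exposed to compounds. Growth inhibition was scored against vehicle-treated controls.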

[3] = NCI Yeast Anticancer Drug Screen. Data for the mgt1 strain (AID 153); settings: S. cerevisiae mgt1 mutant growth inhibition, stronger effect = higher value
Procedure, shortened: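 mgt1 strain exposed; growth vs vehicle control recorded as inhibition.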

[4] = NCI Yeast Anticancer Drug Screen. Data for the rad50 strain (AID 155);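 further: 0% = growth of vehicle-only cultures of the same strain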; settings: S. cerevisiae rad50 strain growth inhibition, stronger effect = higher value
Procedure, shortened: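 Yeast carrying a defined DNA repair defect were exposed to test compounds, and growth was compared with vehicle-treated controls to give percent inhibition.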

[5] = NCI Yeast Anticancer Drug Screen. Data for the mec2-1 strain (AID 157); settings: S. cerevisiae mec2-1 strain, stronger effect = higher value
Procedure, shortened: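 Vehicle-treated cultures served as reference for growth inhibition of compound-exposed mec2-1 yeast.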

[6] = NCI Yeast Anticancer Drug Screen. Data for the rad14 strain (AID 159);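 further: 0% = growth of vehicle-treated control cultures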; settings: S. cerevisiae rad14 strain growth inhibition, stronger effect = higher value
Procedure, shortened: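 Yeast cells carrying a defined DNA-repair defect were exposed to compounds, and growth inhibition was calculated relative to vehicle-treated control cultures.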

[7] = NCI Yeast Anticancer Drug Screen. Data for the sgs1 mgt1 strain (AID 161);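 further: 0% = growth of cultures given vehicle only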; settings: S. cerevisiae sgs1 mgt1 strain, stronger effect = higher value
Procedure, shortened: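 Genetically altered yeast, compound exposure, growth inhibition relative to vehicle.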

[8] = NCI Yeast Anticancer Drug Screen. Data for the CLN2oe strain (AID 163);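 further: 0% = growth of vehicle-only control cultures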; settings: S. cerevisiae CLN2oe strain, stronger effect = higher value
Procedure, shortened: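 Inhibition relative to vehicle-treated yeast is reported. Cells: strain with genetic alteration in cell-cycle control, grown with compound.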

[9] = NCI Yeast Anticancer Drug Screen. Data for the cln2 rad14 strain (AID 165);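 further: 0% = growth equal to vehicle treated cultures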; settings: S. cerevisiae cln2 rad14 strain, stronger effect = higher value
Procedure, shortened: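 Each compound was tested on cln2 rad14 yeast. Inhibition of growth was calculated against vehicle-exposed controls.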

[10] = NCI Yeast Anticancer Drug Screen. Data for the bub3 strain (AID 167); settings: S. cerevisiae bub3 mutant strain, stronger effect = higher value
Procedure, shortened: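 Compounds were applied to a genetically altered yeast strain carrying a cell-cycle control defect. Growth inhibition was scored against vehicle-treated controls.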

[11] = NCI Yeast Anticancer Drug Screen. Data for the wt2 strain (AID 169);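 further: 0% = growth of vehicle-treated yeast cultures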; settings: S. cerevisiae wt2 strain growth inhibition, stronger effect = higher value
Procedure, shortened: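 Inhibition of yeast growth was determined after compound treatment, normalised to controls receiving only vehicle.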

[12] = NCI Yeast Anticancer Drug Screen. Data for the sgs1 strain (AID 173);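 further: 0% = growth of vehicle-only control cultures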; settings: S. cerevisiae sgs1 mutant, stronger effect = higher value
Procedure, shortened: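 Screen format: yeast with repair or checkpoint alterations, compound exposure, growth read relative to vehicle.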

[13] = NCI Yeast Anticancer Drug Screen. Data for the mlh1 rad18 strain (AID 175); settings: S. cerevisiae mlh1 rad18 strain growth inhibition, stronger effect = higher value
Procedure, shortened: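 Vehicle-treated cultures served as the reference for growth inhibition in a yeast strain carrying DNA damage repair alterations exposed to each compound.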

[14] = NCI Yeast Anticancer Drug Screen. Data for the rad18 strain (AID 177); settings: S. cerevisiae rad18 mutant growth inhibition, stronger effect = higher value
Procedure, shortened: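 Test articles were incubated with altered yeast defective in DNA damage repair. Results are given as inhibition of growth versus vehicle.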

[15] = NCI Yeast Anticancer Drug Screen. Data for the mlh1 strain (AID 171);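 further: 0% = growth of vehicle-treated control cultures of the same strain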; settings: S. cerevisiae mlh1 strain growth inhibition, stronger effect = higher value
Procedure, shortened: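 Vehicle-normalised growth inhibition of a repair- or checkpoint-altered yeast strain following compound treatment.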

[16] = at 5.0 µM (retest, dose inferred, filed as 0.5)
[17] = at 50.0 µM (retest, dose inferred, filed as 5.0)

Measured: growth inhibition

Cc1cc(N(CCOS(C)(=O)=O)CCOS(C)(=O)=O)ccc1C=O
active: [6]; at 100.0 µM 83% | [13]; [17] 88% | [13]; at 50.0 µM 82.5% | [14]; at 11.0 µM 70% | [14]; at 33.0 µM 86% | [14]; at 100.0 µM 89%
inactive: [1]; at 1.2 µM 27% | [1]; at 3.7 µM 28% | [1]; at 11.0 µM 32% | [1]; at 33.0 µM 37% | [1]; at 100.0 µM 31% | [2]; at 1.2 µM 15% | [2]; at 3.7 µM 45% | [2]; at 11.0 µM 34% | [2]; at 33.0 µM 30% | [2]; at 100.0 µM 15% | [3]; at 1.2 µM 14% | [3]; at 3.7 µM 26% | [3]; at 11.0 µM 34% | [3]; at 33.0 µM 41% | [3]; at 100.0 µM 44% | [4]; at 1.2 µM 4% | [4]; at 3.7 µM 16% | [4]; [16] 29% | [4]; at 11.0 µM 26% | [4]; at 33.0 µM 43% | [4]; [17] 57% | [4]; at 50.0 µM 50% | [4]; at 100.0 µM 66% | [5]; at 1.2 µM 6% | [5]; at 3.7 µM 23% | [5]; [16] 24% | [5]; at 11.0 µM 24% | [5]; at 33.0 µM 41% | [5]; [17] 57% | [5]; at 50.0 µM 54.8% | [5]; at 100.0 µM 68% | [6]; at 1.2 µM 20% | [6]; at 3.7 µM 36% | [6]; at 11.0 µM 50% | [6]; at 33.0 µM 64% | [7]; [16] 13% | [7]; [17] 38% | [7]; at 50.0 µM 12.8% | [8]; at 1.2 µM 2% | [8]; at 3.7 µM 9% | [8]; at 11.0 µM 10% | [8]; at 33.0 µM 36% | [8]; at 100.0 µM 34% | [9]; [16] 34% | [9]; [17] 45% | [9]; at 50.0 µM 36.9% | [10]; at 1.2 µM 16% | [10]; at 3.7 µM 17% | [10]; [16] -3% | [10]; at 11.0 µM 4% | [10]; at 33.0 µM 18% | [10]; [17] 13% | [10]; at 50.0 µM 4.7% | [10]; at 100.0 µM 34% | [11]; at 1.2 µM -45% | [11]; at 3.7 µM -46% | [11]; at 11.0 µM -43% | [11]; at 33.0 µM 1% | [11]; at 100.0 µM 33% | [12]; at 1.2 µM 19% | [12]; at 3.7 µM 22% | [12]; at 11.0 µM 39% | [12]; at 33.0 µM 51% | [12]; at 100.0 µM 58% | [13]; [16] 56% | [14]; at 1.2 µM 29% | [14]; at 3.7 µM 50%

CC(=O)CC[N+](C)(C)C
inactive: [1]; at 1.2 µM 0% | [1]; at 3.7 µM 11% | [1]; at 11.0 µM 2% | [1]; at 33.0 µM -5% | [1]; at 100.0 µM 2% | [2]; at 1.2 µM -7% | [2]; at 3.7 µM 4% | [2]; at 11.0 µM -4% | [2]; at 33.0 µM -15% | [2]; at 100.0 µM 7% | [3]; at 1.2 µM -29% | [3]; at 3.7 µM -21% | [3]; at 11.0 µM -17% | [3]; at 33.0 µM -21% | [3]; at 100.0 µM -2% | [4]; at 1.2 µM -14% | [4]; at 3.7 µM -9% | [4]; [16] 31% | [4]; at 11.0 µM -4% | [4]; at 33.0 µM -14% | [4]; at 50.0 µM 0.7% | [4]; at 100.0 µM -13% | [5]; at 1.2 µM 4% | [5]; at 3.7 µM -3% | [5]; [16] 22% | [5]; at 11.0 µM -1% | [5]; at 33.0 µM -7% | [5]; [17] 59% | [5]; at 50.0 µM -22.7% | [5]; at 100.0 µM 4% | [6]; at 1.2 µM 5% | [6]; at 3.7 µM 6% | [6]; at 11.0 µM -5% | [6]; at 33.0 µM 0% | [6]; at 100.0 µM -2% | [7]; [16] 13% | [7]; [17] 51% | [7]; at 50.0 µM -30.9% | [8]; at 1.2 µM 17% | [8]; at 3.7 µM 28% | [8]; at 11.0 µM 31% | [8]; at 33.0 µM 31% | [8]; at 100.0 µM 36% | [9]; [16] 25% | [9]; [17] 30% | [9]; at 50.0 µM -41.7% | [10]; at 1.2 µM 12% | [10]; at 3.7 µM 16% | [10]; [16] 20% | [10]; at 11.0 µM 16% | [10]; at 33.0 µM 13% | [10]; [17] 14% | [10]; at 50.0 µM -24.3% | [10]; at 100.0 µM 27% | [11]; at 1.2 µM -22% | [11]; at 3.7 µM -1% | [11]; at 11.0 µM -25% | [11]; at 33.0 µM -31% | [11]; at 100.0 µM -30% | [15]; at 1.2 µM -13% | [15]; at 3.7 µM -6% | [15]; at 11.0 µM -11% | [15]; at 33.0 µM -9% | [15]; at 100.0 µM -22% | [12]; at 1.2 µM -8% | [12]; at 3.7 µM -12% | [12]; at 11.0 µM 3% | [12]; at 33.0 µM 3% | [12]; at 100.0 µM 23% | [13]; [16] 26% | [13]; at 50.0 µM 41.9% | [14]; at 1.2 µM -20% | [14]; at 3.7 µM -11% | [14]; at 11.0 µM 14% | [14]; at 33.0 µM -2% | [14]; at 100.0 µM -10%
active: [4]; [17] 100% | [13]; [17] 80%

S=c1[nH]nc(Cc2ccccc2)c(=S)[nH]1
inactive: [1]; at 1.2 µM -47% | [1]; at 3.7 µM -14% | [1]; at 11.0 µM 30% | [2]; at 1.2 µM -22% | [2]; at 3.7 µM -10% | [2]; at 11.0 µM -11% | [2]; at 33.0 µM 16% | [2]; at 100.0 µM 48% | [3]; at 1.2 µM 23% | [3]; at 3.7 µM 47% | [4]; at 1.2 µM -17% | [4]; at 3.7 µM -6% | [4]; [16] 63% | [4]; at 11.0 µM 36% | [4]; [17] 55% | [5]; at 1.2 µM -8% | [5]; at 3.7 µM -6% | [5]; [16] 7% | [5]; at 11.0 µM 29% | [5]; at 50.0 µM 64.2% | [6]; at 1.2 µM -3% | [6]; at 3.7 µM 26% | [6]; at 11.0 µM 69% | [7]; [16] 41% | [8]; at 1.2 µM 26% | [8]; at 3.7 µM 25% | [8]; at 11.0 µM 35% | [9]; [16] 45% | [9]; [17] 67% | [9]; at 50.0 µM 39.4% | [10]; at 1.2 µM 16% | [10]; at 3.7 µM 21% | [10]; [16] 46% | [10]; at 11.0 µM 51% | [11]; at 1.2 µM -40% | [11]; at 3.7 µM -1% | [11]; at 11.0 µM 62% | [15]; at 1.2 µM 14% | [15]; at 3.7 µM 34% | [13]; [16] 53% | [13]; [17] 60% | [14]; at 1.2 µM 9% | [14]; at 3.7 µM 3% | [14]; at 11.0 µM 42%
active: [1]; at 33.0 µM 92% | [1]; at 100.0 µM 97% | [3]; at 11.0 µM 83% | [3]; at 33.0 µM 97% | [3]; at 100.0 µM 97% | [4]; at 33.0 µM 89% | [4]; at 50.0 µM 72.6% | [4]; at 100.0 µM 95% | [5]; at 33.0 µM 91% | [5]; [17] 75% | [5]; at 100.0 µM 96% | [6]; at 33.0 µM 94% | [6]; at 100.0 µM 97% | [7]; [17] 83% | [7]; at 50.0 µM 86.3% | [8]; at 33.0 µM 91% | [8]; at 100.0 µM 96% | [10]; at 33.0 µM 94% | [10]; [17] 79% | [10]; at 50.0 µM 71.2% | [10]; at 100.0 µM 97% | [11]; at 33.0 µM 94% | [11]; at 100.0 µM 95% | [15]; at 11.0 µM 77% | [15]; at 33.0 µM 96% | [15]; at 100.0 µM 96% | [13]; at 50.0 µM 75.2% | [14]; at 33.0 µM 94% | [14]; at 100.0 µM 97%
